Measurements as given in the supplement of paper PMC3334620.
In all, about 33,000 sequences were measured (“E-score (-0.5 to 0.5)”: median about -0.012, highest 2% from about 0.29 on). The list comes from a sample in which the highest values are over-represented; it also holds similar and randomly drawn sequences.

Each sequence was assayed against T1, Ybr033w (UniProt P38073) (assay: PBM E-score (8-mer binding enrichment) (E-score (-0.5 to 0.5)); higher = stronger / more preferred TF binding). Conditions: protein concentration: 200 nM; construct: GST-full length.
T1 sequence: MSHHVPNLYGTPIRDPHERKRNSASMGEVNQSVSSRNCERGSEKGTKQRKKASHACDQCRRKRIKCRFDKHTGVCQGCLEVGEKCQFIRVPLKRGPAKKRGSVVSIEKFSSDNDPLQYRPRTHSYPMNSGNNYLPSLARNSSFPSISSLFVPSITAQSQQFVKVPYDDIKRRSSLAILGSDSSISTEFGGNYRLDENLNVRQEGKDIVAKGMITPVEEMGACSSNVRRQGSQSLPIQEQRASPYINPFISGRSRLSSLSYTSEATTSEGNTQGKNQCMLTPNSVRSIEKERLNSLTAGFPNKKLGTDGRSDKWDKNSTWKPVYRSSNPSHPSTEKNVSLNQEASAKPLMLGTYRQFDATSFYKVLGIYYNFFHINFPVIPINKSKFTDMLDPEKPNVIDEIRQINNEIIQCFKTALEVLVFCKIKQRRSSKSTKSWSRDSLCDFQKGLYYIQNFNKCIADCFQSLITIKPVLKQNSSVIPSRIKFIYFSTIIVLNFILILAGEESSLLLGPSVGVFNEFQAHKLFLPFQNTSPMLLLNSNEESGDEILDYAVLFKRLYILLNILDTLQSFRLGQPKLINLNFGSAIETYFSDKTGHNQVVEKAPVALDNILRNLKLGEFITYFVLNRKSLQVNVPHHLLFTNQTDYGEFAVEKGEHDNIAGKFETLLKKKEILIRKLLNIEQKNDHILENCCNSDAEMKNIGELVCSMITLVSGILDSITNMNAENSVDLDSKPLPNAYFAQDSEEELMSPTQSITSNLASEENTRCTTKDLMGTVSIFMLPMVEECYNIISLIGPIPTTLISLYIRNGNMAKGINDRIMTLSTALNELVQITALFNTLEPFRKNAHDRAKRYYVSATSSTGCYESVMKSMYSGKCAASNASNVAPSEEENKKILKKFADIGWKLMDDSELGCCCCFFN
Outline: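 Using PURExpress in vitro transcription/translation, GST-tagged yeast transcription factors were made in full-length or DNA-binding-domain form. These were applied at about 100-200 nM to double-stranded universal all-10-mer Agilent arrays, and bound protein was detected with fluorescent anti-GST. Scans were normalised with masliner before the Universal PBM Analysis Suite assigned E-scores to ungapped eight-base words pooled with their reverse complements.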

Sequence | PBM E-score
GATTGTTA | 0.0997
ATGATTAA | 0.231
TCCCCTAA | -0.208
GAATTTCC | 0.343
GAGAGATC | -0.00339
ATTAAGCC | 0.0562
AAAATAGA | 0.332
AAGTAATG | 0.141
CGTACTGC | -0.151
GTTATATA | 0.154
GAAGTGAA | 0.155
CAATATAG | 0.115
AAAGTTGT | 0.302
ATTTTCCA | 0.361
ACGGAAAT | 0.313
CTATCCAG | 0.062
CGCAAGCC | 0.0476
CCATGGGA | -0.0942
TGAGGACA | 0.00432
ACAGTCGC | -0.136
AGTTGCGG | 0.0698
GTACCGAC | -0.275
GGCGTGAC | -0.141
ATGGAATA | 0.316
ACAGAAGA | 0.0639

Sequence | PBM E-score
ATATTATA | 0.227
ATTATTTA | 0.373
ACTAATAA | 0.276
ACCTCGGA | 0.0486
GTGGAAGA | 0.137
AAGATAAG | 0.0844
ATAGTAAC | 0.116
AGTTGTTC | 0.337
CCTTGAAA | 0.0714
CCTCCAAG | -0.176
ATTGATCA | 0.051
AGCGTCCA | -0.13
ATTCCGGA | 0.387
AATTTTAA | 0.285
AGTTGTTA | 0.174
TCTAAGCA | -0.00029
GCGATTAA | 0.19
ATAATTCC | 0.348
CTACAAAA | 0.00298
ATTATTAA | 0.316
GCCCATCA | -0.178
AGATACAG | 0.22
TATTGGCA | 0.0828
GACGATTA | -0.0748
TAATAAGA | 0.184

Sequence | PBM E-score
GGACAGAC | -0.174
CCGAAATC | 0.0136
CAATGAGG | -0.14
CAAAAATC | 0.236
TTCTAGAA | 0.102
ATCTTTTA | 0.236
AAAATATT | 0.364
AATTATAC | 0.284
AATTGCCT | 0.0818
CGGTTCTA | 0.0953
AAATACTT | 0.34
GTAGATTA | 0.216
AGATCGAG | 0.0958
ATTATAAG | 0.237
AATGATCT | 0.157
AGCAATAG | 0.0737
AAGGAAAT | 0.185
AATATCGA | 0.164
CCGCTCAG | -0.111
CATTAAAG | 0.147
CGAAAATA | 0.23
TAAATTGA | 0.265
ACGGAATG | -0.153
GAAACTTA | 0.332
GAAATTAC | 0.255

Sequence | PBM E-score
TATTTCAA | 0.338
AACTTAAT | 0.314
ACAATACT | 0.219
TCCCCTCA | -0.098
AGGATTAT | 0.306
CCGGATAG | 0.0368
AACCATAG | 0.0244
CGTTCTAG | -0.0499
AAGTTAAT | 0.315
ATCTTCTC | 0.0573
CAGACTTA | -0.189
ACGGATAA | 0.276
GTTGTAGA | 0.00414
GGAATTCC | -0.236
ATAAGGAC | -0.0427
TCGAATAA | 0.193
GATTTTTA | 0.209
ATAAACAT | 0.289
ACTAGCCA | 0.0538
AATTGTAC | 0.337
GCGCTCTA | -0.159
AACGACTC | -0.219
CGCTACTA | 0.218
CTTATTTC | 0.235
CATATTAA | 0.347

Sequence | PBM E-score
AATAATAC | 0.245
CCGCTAAA | -0.117
ATGCTGCG | -0.15
AGGTGAGC | -0.172
GGGAAATA | 0.137
TATTTGAA | 0.255
AAATTTAT | 0.228
ACCCGAAG | -0.0833
GAAATAAC | 0.159
TAATTATA | 0.382
CAAATTAA | 0.212
AACGATGG | -0.0425
CGATATTA | 0.336
AAATATGG | 0.12
ACATAAGA | 0.293
AAATTTTC | 0.258
AATGCATA | 0.126
ACATTAAA | 0.225
ATCTATTA | 0.327
TATATTAA | 0.324
ATAAATGC | 0.0963
AGCCACGA | -0.228
AGACTGCC | -0.219
GAAAAAGC | 0.239
ATTGTTTC | 0.199

Sequence | PBM E-score
AAGTTATA | 0.166
GAATCGCC | -0.138
AACTTGAG | -0.167
CCGGATGC | -0.178
AGCACAGC | 0.0732
GACGACAA | 0.293
AGGATCAG | -0.166
AAGCCACA | -0.0702
CATATTCC | 0.0424
AGCTCTGC | -0.255
AGGAACAT | 0.399
TAATATAA | 0.379
GTTTTCCA | 0.215
CTAATATC | 0.196
GATAGGAC | -0.188
CAACTATG | 0.102
AAATAAGG | 0.00755
CTGATAAG | 0.126
CTATTCAA | 0.0501
ACGGAAAC | -0.12
GATTATAA | 0.172
ACAATTAA | 0.302
CTGGATAA | 0.316
GCATTCAC | 0.216
ATCATTAA | 0.313

Sequence | PBM E-score
GATACCAC | 0.066
ACAATAAT | 0.341
GATTAAGA | 0.213
AAAGTCGG | -0.122
ATATTATG | 0.315
AAGCTAAA | 0.107
ACGAGTGC | -0.0558
AGTCCTTA | -0.049
ATGTTAAA | 0.289
GATAATCC | 0.375
ATACTTTC | 0.177
CCTCGTAA | -0.0544
GTTCTGCA | -0.173
AGTGGTCG | -0.159
AGCAAAAA | 0.319
ATAGTTCC | 0.25
CTCAAAAC | 0.217
GTGATTTA | 0.295
CCAATTTA | 0.203
GTTTATTA | 0.276
GATAAACA | 0.298
CTTTTCCA | -0.0875
CGGAAATC | 0.067
